Data reported in PubChem BioAssay (NCI).
About 83,000 compounds went through this panel and 20% of them were active in at least one assay; those are over-represented in the sample as a whole.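 Cell lines were cultured in 96-well plates, exposed to a single compound concentration, and assessed for percent growth 48 hours later.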 Activity calls are given as the source filed them. The calls were made as follows: active = growth percent below 10; inactive = the rest.

How the values were obtained:
Assay in all cases: NCI-60 one-dose screen, 48 h (100 = growth as untreated, 0 = no growth, -100 = all killed)
Details in all cases: 10 µM unless noted
NCI-H226 lung = system: NCI-H226 lung
NCI-H322M lung = system: NCI-H322M lung
HOP-62 NSCLC = system: HOP-62 NSCLC
NCI-H460 lung = system: NCI-H460 lung
HOP-92 NSCLC = system: HOP-92 NSCLC
NCI-H522 lung = system: NCI-H522 lung
A549/ATCC NSCLC = system: A549/ATCC NSCLC
786-0 renal = system: 786-0 renal
COLO 205 colon = system: COLO 205 colon
DU-145 prostate = system: DU-145 prostate

Measured: growth

CC(C)(C)Nc1nc2c(OCCc3ccccc3)cccn2c1-c1ccc(Cl)cc1
active: HOP-92 NSCLC -24.9% | NCI-H522 lung 3.18% | COLO 205 colon -3.99%
inactive: NCI-H226 lung 12.4% | NCI-H322M lung 24.6% | HOP-62 NSCLC 32.4% | NCI-H460 lung 16% | A549/ATCC NSCLC 16% | 786-0 renal 26.9% | DU-145 prostate 48.2%

COc1ccc(-c2csc(N/N=C/c3c(-c4ccc(S(C)(=O)=O)cc4)nc4ccccn34)n2)cc1
inactive: NCI-H226 lung 115% | NCI-H322M lung 106% | HOP-62 NSCLC 121% | NCI-H460 lung 109% | HOP-92 NSCLC 99.9% | NCI-H522 lung 104% | A549/ATCC NSCLC 105% | 786-0 renal 82.7% | COLO 205 colon 120% | DU-145 prostate 113%

NS(=O)(=O)c1cccc(Nc2nc(SCC(=O)c3ccc(Cl)cc3)nc3ccccc23)c1
inactive: NCI-H226 lung 42.5% | NCI-H322M lung 81.5% | HOP-62 NSCLC 36.2% | NCI-H460 lung 48.4% | HOP-92 NSCLC 24.5% | NCI-H522 lung 59.4% | 786-0 renal 74.4% | COLO 205 colon 105% | DU-145 prostate 78.3%

C#Cc1nc(C2=C(C)C(OC(C)=O)/C(=N/OC(C)=O)C2)cs1 (stereo not drawn)
inactive: NCI-H226 lung 96.1% | NCI-H322M lung 116% | NCI-H460 lung 36.1% | A549/ATCC NSCLC 69.7% | COLO 205 colon 51.3% | DU-145 prostate 67%
active: HOP-62 NSCLC -46.9% | HOP-92 NSCLC -79.9% | NCI-H522 lung -86.2% | 786-0 renal -87.9%

Cc1ccc(C(=O)Nc2cccc(C(F)(F)F)c2)cc1Nc1nc(-c2cnccn2)nc2c1cnn2C
inactive: NCI-H226 lung 71.6% | NCI-H322M lung 73% | HOP-62 NSCLC 46.6% | NCI-H460 lung 69.9% | HOP-92 NSCLC 35.3% | NCI-H522 lung 73.2% | 786-0 renal 74% | COLO 205 colon 20.4% | DU-145 prostate 96.6%

CS(=O)(=O)c1ccc(-c2nc3ccccn3c2/C=N/Nc2nc(-c3ccc(Br)cc3)cs2)cc1
inactive: NCI-H226 lung 108% | NCI-H322M lung 111% | HOP-62 NSCLC 121% | NCI-H460 lung 104% | HOP-92 NSCLC 116% | NCI-H522 lung 99.8% | 786-0 renal 84.8% | COLO 205 colon 116% | DU-145 prostate 109%

CN(C)c1ccc(/C=c2\sc3nc4ccccc4n3c2=O)cc1
inactive: NCI-H226 lung 105% | NCI-H322M lung 90.8% | HOP-62 NSCLC 108% | NCI-H460 lung 105% | HOP-92 NSCLC 103% | NCI-H522 lung 102% | 786-0 renal 98.5% | COLO 205 colon 111% | DU-145 prostate 110%

CC(C)(O)c1cncc(-c2ccc3ncnc(N4CCc5cc(F)c(Cl)cc54)c3c2)c1
active: NCI-H322M lung -0.361% | HOP-92 NSCLC -6.69%
inactive: NCI-H226 lung 23.7% | HOP-62 NSCLC 30.2% | NCI-H460 lung 17.2% | A549/ATCC NSCLC 15.8% | 786-0 renal 11.7% | COLO 205 colon 30.1% | DU-145 prostate 14.4%

N#Cc1c(-c2ccc(Cl)cc2)nc2c(-c3ccccc3)c(Nc3ccccc3)nn2c1N
inactive: NCI-H226 lung 41.5% | NCI-H322M lung 64% | HOP-62 NSCLC 57.5% | HOP-92 NSCLC 35.2% | A549/ATCC NSCLC 29.5% | 786-0 renal 25.1% | COLO 205 colon 57% | DU-145 prostate 63.6%
active: NCI-H460 lung -8.88%

COc1ccccc1/C=C/C=N/NC1=NC2C(S1)N(C)C(=O)N2C (stereo not drawn)
active: HOP-92 NSCLC 9.2% | COLO 205 colon 5.69%
inactive: NCI-H226 lung 55.7% | NCI-H322M lung 51.7% | HOP-62 NSCLC 35.6% | NCI-H460 lung 11.1% | 786-0 renal 44.2% | DU-145 prostate 24.5%

NS(=O)(=O)c1ccc(Nc2nc(Nc3ccccc3)nc(-n3nc(-c4ccccc4)cc3-c3ccccc3)n2)cc1
inactive: NCI-H226 lung 40.7% | NCI-H322M lung 57.2% | HOP-62 NSCLC 63.7% | HOP-92 NSCLC 26.8% | A549/ATCC NSCLC 25.9% | 786-0 renal 20.1% | DU-145 prostate 32.3%
active: NCI-H460 lung 5.81% | COLO 205 colon 9.92%

Clc1ccc2c(NCCCN3CCOCC3)c3oc4ccccc4c3nc2c1
inactive: NCI-H226 lung 45.3% | NCI-H322M lung 37.8% | NCI-H460 lung 13.8% | HOP-92 NSCLC 48.7% | NCI-H522 lung 43.1% | A549/ATCC NSCLC 44.3% | 786-0 renal 28.3% | COLO 205 colon 29.9% | DU-145 prostate 31.3%

CCN1CCN(/C(=N\c2sc(-c3ccccc3)nc2-c2ccccc2)c2ccccc2)CC1
inactive: NCI-H226 lung 56.2% | NCI-H322M lung 91.8% | HOP-62 NSCLC 95.4% | NCI-H460 lung 72.1% | NCI-H522 lung 71.6% | A549/ATCC NSCLC 80.2% | 786-0 renal 51.2% | COLO 205 colon 84.5% | DU-145 prostate 93.7%

Clc1ccc2c(NCCCN3CCOCC3)c3oc4ccc(Cl)cc4c3nc2c1
active: 786-0 renal -22.4%
inactive: NCI-H226 lung 38.4% | NCI-H322M lung 48.5% | HOP-62 NSCLC 67.2% | NCI-H460 lung 13% | HOP-92 NSCLC 43.6% | NCI-H522 lung 44.9% | COLO 205 colon 44.5% | DU-145 prostate 57.2%

COc1cc(-c2nc3ccc(-c4nnc(SCC(=O)Nc5ccc(C(=O)/C=C/c6ccc(Cl)cc6)cc5)o4)cc3[nH]2)cc(OC)c1OC
inactive: NCI-H226 lung 91.7% | NCI-H322M lung 96.2% | HOP-62 NSCLC 101% | NCI-H460 lung 105% | HOP-92 NSCLC 82.2% | 786-0 renal 90.8% | COLO 205 colon 108% | DU-145 prostate 104%

c1ccc2c(NCCCn3ccnc3)c3oc4ccccc4c3nc2c1
active: NCI-H226 lung -1.35% | NCI-H322M lung -13.4% | NCI-H460 lung -19.3% | HOP-92 NSCLC -23.7% | 786-0 renal 2.46% | COLO 205 colon -30.9% | DU-145 prostate -17.2%
inactive: HOP-62 NSCLC 19.5% | A549/ATCC NSCLC 10.5%

OC1CCN(CCCOc2c3ccccc3nc3c2oc2ccc(Cl)cc23)CC1
inactive: NCI-H226 lung 11.1% | HOP-62 NSCLC 27% | HOP-92 NSCLC 14% | 786-0 renal 11.7%
active: NCI-H322M lung -1.27% | NCI-H460 lung 4.79% | COLO 205 colon -13.1% | DU-145 prostate 5.05%

CN(C)CCCOc1c2ccc(Cl)cc2nc2c1oc1ccc(Cl)cc12
inactive: NCI-H322M lung 18.8% | HOP-62 NSCLC 32.8%
active: NCI-H226 lung 1.15% | NCI-H460 lung -74.2% | HOP-92 NSCLC 3.27% | A549/ATCC NSCLC -45.3% | 786-0 renal -93.2% | COLO 205 colon -11.1% | DU-145 prostate -75.7%

CSc1ccc2c(c1)N(C(=O)/C(C#N)=C/c1c[nH]c3ccccc13)c1ccccc1S2
inactive: NCI-H226 lung 50.4% | NCI-H322M lung 86.1% | HOP-62 NSCLC 59.9% | NCI-H460 lung 45.5% | HOP-92 NSCLC 44.1% | A549/ATCC NSCLC 47.3% | 786-0 renal 50% | COLO 205 colon 40.8% | DU-145 prostate 51.3%

COc1ccc(NC2=C(Cl)C(=O)C(C)=C(C)C2=O)cc1OC
inactive: NCI-H226 lung 92.6% | NCI-H322M lung 101% | HOP-62 NSCLC 99.6% | NCI-H460 lung 96% | HOP-92 NSCLC 130% | NCI-H522 lung 84.7% | 786-0 renal 107% | COLO 205 colon 110% | DU-145 prostate 104%

O=C(CCCN1C(=O)/C(=C/c2ccccc2F)SC1=S)N1CCOCC1
inactive: NCI-H226 lung 110% | NCI-H322M lung 85.5% | HOP-62 NSCLC 119% | NCI-H460 lung 97.8% | HOP-92 NSCLC 86.4% | A549/ATCC NSCLC 93.1% | 786-0 renal 89.8% | COLO 205 colon 126% | DU-145 prostate 74.5%

CCOC(=O)c1c(Nc2ccccc2)nn2c(N)c(C#N)c(-c3ccc(F)cc3)nc12
inactive: NCI-H226 lung 90.6% | NCI-H322M lung 101% | HOP-62 NSCLC 91.7% | NCI-H460 lung 86.8% | HOP-92 NSCLC 99.5% | 786-0 renal 80.8% | COLO 205 colon 93.4% | DU-145 prostate 83.2%

COC(=O)C(Cc1ccccc1)NS(=O)(=O)/N=C1\NC(=O)NC1=C(Cl)Cl (stereo not drawn)
inactive: NCI-H226 lung 107% | NCI-H322M lung 91.4% | HOP-62 NSCLC 101% | NCI-H460 lung 97.6% | HOP-92 NSCLC 49.9% | 786-0 renal 77% | COLO 205 colon 133% | DU-145 prostate 105%

Cc1nc(-c2cc3ccccc3oc2=O)ccc1C(=O)/C=C/c1ccc(N2CCOCC2)cc1
inactive: NCI-H226 lung 88.3% | NCI-H322M lung 107% | HOP-62 NSCLC 90.8% | NCI-H460 lung 89.7% | HOP-92 NSCLC 80% | A549/ATCC NSCLC 91.6% | 786-0 renal 75.3% | COLO 205 colon 91.6% | DU-145 prostate 91.1%

CN1CCc2c(sc3ncnc(N/N=C/c4ccc(Cl)c(Cl)c4)c23)C1
active: NCI-H322M lung -3.96% | NCI-H460 lung 0.478% | 786-0 renal -57.1%
inactive: NCI-H226 lung 56.9% | HOP-62 NSCLC 69.7% | HOP-92 NSCLC 37.4% | A549/ATCC NSCLC 21.8% | COLO 205 colon 36.1% | DU-145 prostate 48.9%

O=[N+]([O-])c1ccc(O)c2ncccc12
inactive: NCI-H226 lung 48.7% | NCI-H322M lung 39.1% | NCI-H460 lung 10.3% | HOP-92 NSCLC 40.1% | NCI-H522 lung 21.2% | A549/ATCC NSCLC 27% | 786-0 renal 42.4% | COLO 205 colon 46.5% | DU-145 prostate 43.3%

COc1cc(/C=C/C(=O)c2ccc(C)cc2)ccc1Oc1nc(NCCO)nc(N2CCOCC2)n1
inactive: NCI-H226 lung 52% | NCI-H322M lung 102% | HOP-62 NSCLC 104% | NCI-H460 lung 69.2% | HOP-92 NSCLC 63.6% | A549/ATCC NSCLC 97% | COLO 205 colon 107% | DU-145 prostate 87%
active: 786-0 renal -50.7%

Cc1cc2nc3c4cc(Cl)ccc4n(CC(=S)NCCN(C)C)c3nc2cc1C
active: NCI-H226 lung -60.4% | NCI-H460 lung -90.2% | HOP-92 NSCLC -6.84% | A549/ATCC NSCLC -69.9% | 786-0 renal -95.6% | COLO 205 colon -39% | DU-145 prostate -51.6%
inactive: NCI-H322M lung 40.1% | HOP-62 NSCLC 50.1%

C/C(=N/NC(N)=S)c1ccc(Nc2nc(SCC(C)C)nc(-c3ccc(F)cc3)c2C#N)cc1
inactive: NCI-H322M lung 31.4% | COLO 205 colon 16.8% | DU-145 prostate 18.9%
active: NCI-H226 lung -16.9% | HOP-62 NSCLC -11.1% | NCI-H460 lung -62.2% | HOP-92 NSCLC -39.1% | A549/ATCC NSCLC -2.25% | 786-0 renal 4.53%

O=C(N/N=C/c1ccc(Cl)s1)c1[nH]c2ccc(Br)cc2c1-c1ccccc1
active: NCI-H460 lung 3.42% | 786-0 renal 7.94% | COLO 205 colon -68.4%
inactive: NCI-H226 lung 55.9% | NCI-H322M lung 49.4% | HOP-62 NSCLC 30.2% | HOP-92 NSCLC 35.6% | A549/ATCC NSCLC 21.2% | DU-145 prostate 22%
